# Screening data as filed in PubChem BioAssay.
# MITF inh – inhibitors of MITF, primary screen, MITF inhibitor project, cell-based, luminescence; inhibition, % (no concentration beside the values); TRPM1 promoter luciferase, 24 h; 37,000 tested, 0.28% active; in the data active means inhibition above about 85%;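 further: human melanocyte line stably carrying TRPM1 promoter luciferase reporter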
# Hedgehog inh – Hedgehog pathway signaling inhibitors, primary screen, luminescence, Shh-LIGHT2 cells, Gli-luciferase; 22,000 tested, 2.1% active; Shh-LIGHT2 Gli-luciferase reporter, 30 h; inhibition, % (concentration not given with the values);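 active means mean inhibition across valid replicates above about 65%, limit read from the data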;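 further: pathway switched on by Shh-conditioned medium diluted 1 in 25 in low serum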
# NOMO-1 viab – NOMO-1 AML cell viability reduction, primary screen, STK33 inhibitor project, CellTiter-Glo luminescence; NOMO-1 AML viability, 72 h; 37,000 tested, 7.5% active; AID 2330, 2010; inhibition, % (no concentration beside the values); in the data active means inhibition above about 80%
# Numbers without * were called inactive; ? = inconclusive; / = no result given; ! = not active in a repeat. Hits are enriched below; roughly 8.1% of the tested compounds scored in any of these assays.
SMILES,MITF inh,Hedgehog inh,NOMO-1 viab
COc1ccc(S(=O)(=O)N(C)CC(=O)Nc2ccc(Br)cc2F)cc1Cl,18,/,24
NC(=O)C(Cc1ccccc1)NS(=O)(=O)c1ccc2oc3ccccc3c2c1 (stereo not given),12,/,17
O=C(CSc1nc(O)cc(=O)[nH]1)Nc1ccccc1,5,/,8
O=C(COc1ccc(Cl)cc1)Nc1ccc(O)cc1C(=O)O,7,/,-12
C[C@H](CO)N1C[C@H](C)[C@@H](CN(C)Cc2ccc(Cl)c(Cl)c2)Oc2ccc(NC(=O)Nc3ccc(F)cc3)cc2C1=O,40,/,53
COc1ccc(CCNC(=O)Nc2ccc(C(C)=O)cc2)cc1OC,-6,/,12
CC(Nc1nc2ccccc2n1C)c1cc(Cl)ccc1O (stereo not given),-1,/,31
C[C@@H]1CN([C@@H](C)CO)C(=O)c2cccc(NC(=O)Nc3ccccc3)c2O[C@H]1CN(C)Cc1ccc(Oc2ccccc2)cc1,58,-109,113*
COc1ccc(CCNC(=S)Nc2ccncc2)cc1OC,64,/,113*
C[C@H](CO)N1C[C@H](C)[C@H](CN(C)Cc2ccc(C(F)(F)F)cc2)Oc2ccc(NC(=O)Nc3cccc4ccccc34)cc2CC1=O,23,/,125*
CC(C)NC(=O)Nc1ccc2c(c1)CC(=O)N([C@@H](C)CO)C[C@H](C)[C@@H](CN(C)C(=O)Nc1ccc3c(c1)OCO3)O2,9,21,4
C[C@H]1CN([C@@H](C)CO)C(=O)c2cccc(NC(=O)Nc3ccc(C(F)(F)F)cc3)c2O[C@H]1CN(C)Cc1ccc(C(=O)O)cc1,-5,-2,7
CSC(SC)=C(C#N)C(=O)c1cccc(C(F)(F)F)c1,11,-6,123*
C[C@@H]1CN([C@H](C)CO)C(=O)Cc2cc(NS(=O)(=O)c3ccc(F)cc3)ccc2O[C@H]1CN(C)Cc1ccc(Oc2ccccc2)cc1,18,50,127*
C[C@@H]1CN([C@@H](C)CO)C(=O)c2cc(NC(=O)Nc3ccc(C(F)(F)F)cc3)ccc2O[C@@H]1CN(C)Cc1ccccc1,30,33,119*
Cc1cccc(NC(=O)CSc2nnc(-c3cccc(Br)c3)n2-c2ccccc2)c1,27,/,32
COc1ccc(NC(=O)Nc2ccc3c(c2)CC(=O)N([C@@H](C)CO)C[C@@H](C)[C@@H](CN(C)S(=O)(=O)c2ccc(F)cc2)O3)cc1,-7,-34,10
O=S(=O)(c1ccc(Cl)cc1)N1CCc2ccccc21,48,81*,120*
COc1ccc(NC(=O)Nc2cccc3c2O[C@@H](CN(C)Cc2ccc(Oc4ccccc4)cc2)[C@@H](C)CN([C@H](C)CO)C3=O)cc1,-1,18,117*
CCC(Oc1cccc(NC(=O)c2ccc([N+](=O)[O-])cc2)c1)C(=O)c1ccccc1 (stereo not given),31,/,35
COC(=O)C(CC(=O)c1ccc(Cl)cc1)c1cc(=O)oc2cc(OC)ccc12 (stereo not given),-19,/,37
O=C(CSc1nnc(-c2ccc(Cl)cc2Cl)o1)Nc1ccc([N+](=O)[O-])cc1,8,/,32
COc1cc([N+](=O)[O-])ccc1NC(=O)c1ccccc1OCC(=O)NC(C)(C)C,26,/,9
CCOc1c(Cl)cc(CNCc2ccccn2)cc1OC,-23,/,13
COc1cccc(NC(=O)CSc2nnc(-c3ccccc3F)n2-c2ccccc2)c1,14,/,6
SMILES,MITF inh,Hedgehog inh,NOMO-1 viab
CCOc1ccc(-c2nc(SCc3ccc(C(=O)OC)o3)n[nH]2)cc1,-29,/,?
CO[C@@H]1C=C[C@@]23c4cc5c(cc4CN(CC2O)[C@H]3C1)OCO5 (stereo not given in full),49,88*,113*
Cc1nc2c([nH]1)C1(CCC(c3ccccc3)CC1)C(C#N)=C(N)O2 (stereo not given),3,-18,27
Cc1ccc(Cl)cc1NC(=O)CSc1cc(C)c2cccc(C)c2n1,-14,/,?
Cc1ccc(OCC(=O)Nc2ccccc2N2CCN(S(C)(=O)=O)CC2)cc1,-58,/,4
COc1ccc(S(=O)(=O)N(C)C[C@@H]2Oc3c(NC(=O)Nc4ccc(F)cc4)cccc3C(=O)N([C@@H](C)CO)C[C@@H]2C)cc1,7,86*,33
C[C@H](CO)N1C[C@H](C)[C@H](CN(C)Cc2ccncc2)Oc2ccc(NC(=O)Nc3ccccc3)cc2C1=O,4,-19,97*
Cc1c(Cl)cccc1NC(=O)CN(c1ccccc1Br)S(C)(=O)=O,-30,/,27
CCN(CC(=O)Nc1cccc([N+](=O)[O-])c1)S(=O)(=O)c1ccc(F)cc1,-1,/,-15
O=C(COc1ccc(Br)cc1)Nc1cccc(-c2nc3cc(Cl)ccc3o2)c1,-25,/,17
C[C@H](CO)N1C[C@H](C)[C@@H](CN(C)S(=O)(=O)c2ccc(Cl)cc2)Oc2c(NC(=O)c3nc4ccccc4s3)cccc2C1=O,25,5,117*
COc1ccc2c(c1OC)OC[C@@H](c1ccc(OC)c(OC)c1OC)C2,12,30,10
O=C(Cn1cnc2sc(-c3ccccc3)cc2c1=O)Nc1ccc(F)c(Cl)c1,-19,/,5
CC(C)NC(=O)Nc1ccc2c(c1)CC(=O)N([C@@H](C)CO)C[C@H](C)[C@H](CN(C)C(=O)Nc1ccc3c(c1)OCO3)O2,-6,65*,-17
C/C=C(/C)C(=O)O[C@@H](C)[C@@](C)(O)C(=O)O[C@H](C)[C@@H](OC(=O)/C(C)=C\C)c1cc(OC)c2c(c1)OCO2,45,89*,119*
C/S(=N\S(=O)(=O)c1ccc(Cl)cc1)c1ccccc1 (stereo not given),6,-18,-16
NC(=NCc1ccc(Cl)cc1Cl)NC(=O)c1nc(Cl)c(N)nc1N,-2,58,120*
O=C(CCSc1ccccc1)NC12CC3CC(CC(C3)C1)C2,45,43,46
C[C@@H]1CCCCO[C@H](CN(C)Cc2ccc(C(F)(F)F)cc2)[C@@H](C)CN([C@H](C)CO)C(=O)c2cc(NC(=O)Nc3ccccc3)ccc2O1,19,1,74
CCCCc1ccc(NC(=O)N=S2CCN(c3ncc(C(F)(F)F)cc3Cl)CC2)cc1,-15,1,26
C=CC(C)(CC/C=C(\C)C(O)CC=C(C)C)OC1OC(CO)C(O)C(O)C1O (stereo not given),/,78*,/
Cc1c(NC(=O)C(C)(C)C)c(=O)n(-c2ccccc2)n1C,2,/,13
CSc1nc(SCC(=O)Nc2cccc(C)c2)c2c3c(sc2n1)CCCC3,2,/,31
C[C@H](CO)N1C[C@H](C)[C@H](CN(C)C(=O)Nc2cccc3ccccc23)Oc2c(NC(=O)Nc3ccccc3)cccc2C1=O,31,-32,14
COc1ccccc1-n1nnnc1SCC(=O)Nc1ccccc1SC,7,/,10
CCOC(=O)c1cc(-c2ccc(Cl)cc2)[nH]c(=O)c1C#N,7,9,-13
C[C@@H]1CN([C@H](C)CO)C(=O)c2cccc(NC(=O)c3ccc(-c4nccs4)cc3)c2O[C@@H]1CN(C)Cc1ccccc1,-6,-54,28
Cc1ccc(C(=O)O)cc1NC(=O)COc1ccc(I)cc1,7,/,13
